Results as given in PubChem BioAssay (Tox21).
Records with an inconclusive call do not appear. The source made the active and inactive calls. Unless noted, calls follow the shape of the full dose curve.

Assays:
[1] = Nuclear factor erythroid 2-related factor 2/antioxidant responsive element (Nrf2/ARE) small molecule agonists: qHTS cell viability counter screen in human keratinocytes (AID 1919968; active = well fitted cell-killing curve with a large enough effect in the repeat runs; also: nearly all actives have a fitted effect of over 55% in size)
In short: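 Cytotoxicity was multiplexed with the Nrf2/ARE luciferase assay in the same wells. Stably transfected HaCaT keratinocytes were treated with test compounds for 23 h at 37 C. Cell viability was then measured by CellTiter-Fluor fluorescence.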

[2] = Nuclear factor erythroid 2-related factor 2/antioxidant responsive element (Nrf2/ARE) small molecule agonists: luciferase reporter gene qHTS assay in human keratinocytes (AID 1919969); also: nearly all actives have a fitted effect of over 35% in size
[3] = target: Gonadotropin-releasing hormone receptor (Homo sapiens) (UniProt P30968); experiment: Human gonadotropin-releasing hormone receptor (GnRHR) small molecule agonists, calcium flux assay in GnRHR-HEK293 cells (AID 1920063); also: nearly all actives have a fitted effect of over 35% in size
In short: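 Agonist activity was measured as intracellular calcium flux in HEK293 cells engineered to stably express human GnRHR. After dye loading for 1 hour at 37 C, compounds in DMSO were added and fluorescence was followed for 3 minutes.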

[4] = G protein-coupled receptor (GPCR) small molecule agonists, calcium flux assay: HEK293 wild type cell line counter screen (AID 1920065)
In short: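 Seed cells, incubate 18 h (37 C, 5% CO2); add calcium dye, 1 h at 37 C; pin-transfer compounds, ATP control or DMSO; read fluorescence 480/540 nm each second for 3 min.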

[5] = p53 small molecule agonists, cell-based qHTS assay with human liver microsomes (AID 1963577)
In short: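 Fluorescence of the beta-lactamase reporter in p53RE-bla cells, detected with LiveBLAzer substrate (2 h, room temperature, dark), served as the read-out after 16 h compound exposure at 37 C with human liver microsomes and NADPH, each 0.5 mg/mL final.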

[6] = p53 small molecule agonists, cell-based qHTS assay with rat liver microsomes (AID 1963578)
In short: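 Cells carrying a p53 response element–beta-lactamase reporter were plated and rested 5 h, then dosed with compound in DMSO plus rat liver microsomes and NADPH, each at 0.5 mg/mL final. After 16 h at 37 C, LiveBLAzer substrate was added for 2 h.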

[7] = p53 small molecule agonists, cell-based qHTS assay with human liver microsomes: qHTS cell viability counter screen (AID 1963579); also: nearly all actives have a fitted effect of over 45% in size
In short: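 Cytotoxicity counter screen: p53RE-bla, 4,000 cells/well; 5 h settle, 37 C/5% CO2; cpd + HLM 0.5 mg/mL + NADPH 0.5 mg/mL (final); 16 h, 37 C; CellTiter-Glo, 30 min RT, luminescence.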

[8] = p53 small molecule agonists, cell-based qHTS assay with rat liver microsomes: qHTS cell viability counter screen (AID 1963580); also: nearly all actives have a fitted effect of over 45% in size
In short: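 After the beta-lactamase ratio was read, CellTiter-Glo was added to the same wells and luminescence measured at 30 min; cells had been treated 16 h at 37 C with compounds, rat liver microsomes and NADPH (0.5 mg/mL final each).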

[9] = p53 small molecule agonists, cell-based qHTS assay: qHTS cell viability counter screen (AID 1963581); also: nearly all actives have a fitted effect of over 45% in size
In short: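 Viability was counter-screened in parallel with the p53 agonist reporter by measuring intracellular ATP luminescence in the same HCT-116 p53RE-bla wells after 16 h compound treatment at 37 C.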

[10] = p53 small molecule agonists, cell-based qHTS assay (AID 1963582; active = well fitted activation curve with a large enough effect in the signal ratio in the repeat runs, not every such curve was filed as active; the % refers to the signal ratio)
In short: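 Cells carrying a p53-responsive bla reporter are treated with test compounds for 16 h at 37 C; beta-lactamase activity is then detected with LiveBLAzer B/G FRET substrate after 2 h at room temperature.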

[11] = target: 5-hydroxytryptamine receptor 2A (Homo sapiens) (UniProt P28223); experiment: 5-hydroxytryptamine receptor 2A (HTR2A) small molecule agonists, cell-based qHTS assay (AID 1963587); also: nearly all actives have a fitted effect of over 30% in size
In short: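 CHO cells stably expressing human HTR2A, plated 18 h, loaded with calcium dye 1 h at 37 C. Agonist mode: compounds added and intracellular calcium fluorescence recorded kinetically for 2 min at 1 sec intervals.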

[12] = target: Muscarinic acetylcholine receptor M1 (Homo sapiens) (UniProt P11229); experiment: Cholinergic receptor muscarinic 1 (CHRM1) small molecule antagonists, cell-based qHTS assay (AID 1963588); also: nearly all actives have a fitted effect of over 40% in size
In short: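 Compounds were tested at 15 concentrations in three independent runs. Dye-loaded CHRM1-CHO cells were exposed 5 min at room temperature before stimulation by acetylcholine added at 50nM. Intracellular calcium was read kinetically on FDSS for 3 min.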

[13] = target: Muscarinic acetylcholine receptor M1 (Homo sapiens) (UniProt P11229); experiment: Cholinergic receptor muscarinic 1 (CHRM1) small molecule agonists, cell-based qHTS assay (AID 1963589); also: nearly all actives have a fitted effect of over 35% in size
In short: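 Cells were plated and incubated 18 h at 37 C/5% CO2, loaded with calcium dye for 1 h at 37 C, then treated with compounds in DMSO. Fluorescence was recorded kinetically at 1 sec intervals.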

[14] = cAMP Responsive Elements (CRE) small molecule agonists, cell-based qHTS assay (AID 1963590)
In short: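 Cells carrying a CRE-driven beta-lactamase reporter (HEK 293T) are seeded, incubated overnight (18 h), and treated with test compounds for 3 h at 37 C; reporter activity is then detected with a FRET substrate after 2 h at room temperature.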

[15] = cAMP Responsive Elements (CRE) small molecule antagonists, cell-based qHTS assay (AID 1963591; active = well fitted inhibition curve with a large enough effect in the signal ratio in the repeat runs, not every such curve was filed as active; the % refers to the signal ratio)
In short: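 Cells (CRE-bla HEK 293T, DMEM with 10% dialyzed FBS and 25 mM HEPES) are seeded and incubated 18 h. Compounds are added with NKH477 agonist at 0.25 uM final for 3 h, then FRET substrate for 2 h.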

[16] = target: Beta-2 adrenergic receptor (Homo sapiens) (UniProt P07550); experiment: Adrenergic beta2 receptor (ADRB2) small molecule antagonists, cell-based qHTS assay (AID 1963592); also: series mostly up to about 92 µM; nearly all actives have a fitted effect of over 50% in size
In short: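 Assay format: CHO-ADRB2 cells, 18-20hr seeding at 37C/5% CO2, then compound plus 1nM isoproterenol agonist mix for 0.5hr RT. Homogeneous time-resolved fluorescence cAMP detection after 1hr, expressed as 665/615 nm ratio.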

[17] = target: Beta-2 adrenergic receptor (Homo sapiens) (UniProt P07550); experiment: Adrenergic beta2 receptor (ADRB2) small molecule agonists, cell-based qHTS assay (AID 1963593);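 also: CHO cells stably overexpressing human ADRB2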
In short: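 CHO cells stably over-expressing ADRB2 were plated overnight at 37C, then dosed with compounds plus a stimulation mix containing 100uM IBMX and 25uM Ro-20-1724 for 0.5hr at room temperature. cAMP was measured by HTRF competition, 1hr.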

[18] = target: D(2) dopamine receptor (Homo sapiens) (UniProt P14416); experiment: Dopamine D2 receptor (DRD2) small molecule agonists, cell-based qHTS assay (AID 1963594); also: nearly all actives have a fitted effect of over 35% in size
In short: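 HEK293 cells stably expressing human DRD2, pre-treated with PDE inhibitor Ro20-1724 (0.1 mM final) and compound 10 min at room temperature, then stimulated with NKH477 (200nM […]) for 30 min. cAMP read by HTRF (665/620 nm).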

[19] = target: 5-hydroxytryptamine receptor 2A (Homo sapiens) (UniProt P28223); experiment: 5-hydroxytryptamine receptor 2A (HTR2A) small molecule antagonists, cell-based qHTS assay (AID 1963586); also: nearly all actives have a fitted effect of over 45% in size
In short: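 CHO cells stably expressing human HTR2A were plated for 18 h at 37 C, then loaded with calcium dye for 1 h. Compounds were preincubated 5 min at room temperature before DOI (4 nM solution) was added. Kinetic fluorescence was read for 3 min.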

[20] = target: D(2) dopamine receptor (Homo sapiens) (UniProt P14416); experiment: Dopamine D2 receptor (DRD2) small molecule antagonists, cell-based qHTS assay (AID 1963595; active = well fitted inhibition curve with a large enough effect in the signal ratio in the repeat runs, with a control signal flat; the % refers to the signal ratio)
In short: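 Readout: HTRF cAMP, cAMP-d2 competing with cellular cAMP for anti-cAMP cryptate, read after 1 h. Cells: DRD2-HEK293. Conditions: 0.1 mM Ro20-1724, 12 nM quinpirole, 200 nM NKH477, 30 min RT.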

Measured: Potency

Chain of Beta-2 adrenergic receptor (Homo sapiens) (P07550 whole entry, looked up): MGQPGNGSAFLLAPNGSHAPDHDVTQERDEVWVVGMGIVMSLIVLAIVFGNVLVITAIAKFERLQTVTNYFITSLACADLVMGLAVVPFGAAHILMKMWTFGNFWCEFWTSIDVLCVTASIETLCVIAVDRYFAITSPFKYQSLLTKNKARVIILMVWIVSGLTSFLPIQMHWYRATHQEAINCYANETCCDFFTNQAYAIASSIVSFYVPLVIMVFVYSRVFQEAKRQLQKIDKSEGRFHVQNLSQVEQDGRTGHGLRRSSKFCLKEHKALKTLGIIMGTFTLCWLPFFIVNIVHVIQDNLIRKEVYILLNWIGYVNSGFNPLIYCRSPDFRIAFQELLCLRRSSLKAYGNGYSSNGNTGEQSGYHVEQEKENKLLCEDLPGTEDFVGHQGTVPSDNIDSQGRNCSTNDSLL
Chain of 5-hydroxytryptamine receptor 2A (Homo sapiens) (P28223 whole entry, looked up): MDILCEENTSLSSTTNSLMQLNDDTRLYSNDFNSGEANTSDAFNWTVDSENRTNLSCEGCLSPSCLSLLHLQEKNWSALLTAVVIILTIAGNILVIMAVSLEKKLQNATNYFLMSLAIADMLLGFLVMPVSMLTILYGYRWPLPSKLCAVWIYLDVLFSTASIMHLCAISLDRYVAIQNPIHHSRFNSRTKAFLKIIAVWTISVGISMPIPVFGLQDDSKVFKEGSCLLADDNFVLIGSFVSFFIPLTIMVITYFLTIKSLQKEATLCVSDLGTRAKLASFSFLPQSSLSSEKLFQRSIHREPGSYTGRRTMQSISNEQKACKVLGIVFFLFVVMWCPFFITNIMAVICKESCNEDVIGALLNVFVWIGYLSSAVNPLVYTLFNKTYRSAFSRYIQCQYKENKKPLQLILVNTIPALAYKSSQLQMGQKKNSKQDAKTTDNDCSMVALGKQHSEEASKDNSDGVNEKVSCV
Chain of Gonadotropin-releasing hormone receptor (Homo sapiens) (P30968 whole entry, looked up): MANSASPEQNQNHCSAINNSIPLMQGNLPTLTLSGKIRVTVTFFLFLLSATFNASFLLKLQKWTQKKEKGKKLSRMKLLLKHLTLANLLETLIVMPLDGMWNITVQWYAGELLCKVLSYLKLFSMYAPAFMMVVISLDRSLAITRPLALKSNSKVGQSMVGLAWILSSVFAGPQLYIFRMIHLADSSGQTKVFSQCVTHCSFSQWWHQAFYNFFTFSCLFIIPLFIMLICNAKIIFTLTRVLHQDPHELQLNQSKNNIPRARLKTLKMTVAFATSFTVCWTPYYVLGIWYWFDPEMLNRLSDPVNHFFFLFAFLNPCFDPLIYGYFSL
Chain of Muscarinic acetylcholine receptor M1 (Homo sapiens) (P11229 whole entry, looked up): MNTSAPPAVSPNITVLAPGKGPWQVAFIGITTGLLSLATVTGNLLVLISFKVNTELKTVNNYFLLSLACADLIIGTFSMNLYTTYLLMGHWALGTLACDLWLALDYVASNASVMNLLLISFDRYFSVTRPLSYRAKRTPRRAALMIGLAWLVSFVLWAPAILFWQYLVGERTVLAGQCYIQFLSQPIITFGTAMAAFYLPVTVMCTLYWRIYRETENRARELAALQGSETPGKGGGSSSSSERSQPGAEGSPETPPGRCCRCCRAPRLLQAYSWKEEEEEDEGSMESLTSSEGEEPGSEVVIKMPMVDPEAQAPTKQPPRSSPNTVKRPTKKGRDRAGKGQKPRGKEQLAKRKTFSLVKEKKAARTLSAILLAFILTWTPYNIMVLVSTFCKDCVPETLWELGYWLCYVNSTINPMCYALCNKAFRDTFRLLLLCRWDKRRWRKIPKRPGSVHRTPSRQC
Chain of D(2) dopamine receptor (Homo sapiens) (P14416 whole entry, looked up): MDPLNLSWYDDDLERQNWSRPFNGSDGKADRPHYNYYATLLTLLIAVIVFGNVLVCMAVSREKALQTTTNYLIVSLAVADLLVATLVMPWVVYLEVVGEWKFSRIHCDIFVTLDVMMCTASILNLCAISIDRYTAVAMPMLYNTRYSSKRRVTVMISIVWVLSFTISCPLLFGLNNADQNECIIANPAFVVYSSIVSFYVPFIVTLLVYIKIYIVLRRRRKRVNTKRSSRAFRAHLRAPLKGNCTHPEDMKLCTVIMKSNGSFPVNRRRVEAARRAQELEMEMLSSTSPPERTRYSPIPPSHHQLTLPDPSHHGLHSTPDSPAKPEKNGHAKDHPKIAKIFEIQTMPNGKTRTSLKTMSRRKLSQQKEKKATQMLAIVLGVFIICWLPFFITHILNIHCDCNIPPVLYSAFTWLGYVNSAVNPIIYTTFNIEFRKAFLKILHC

CC(C)(CO)[C@@H](O)C(=O)NCCC(=O)O
inactive: [1] | [2] | [3] | [4] | [5] | [6] | [7] | [8] | [9] | [10] | [11] | [12] | [13] | [14] | [15] | [16] | [17] | [18]

Cc1cc(C)cc(OCC2CNC(=O)O2)c1 (stereo unspecified)
inactive: [1] | [2] | [3] | [4] | [5] | [6] | [7] | [8] | [9] | [10] | [19] | [11] | [12] | [13] | [14] | [15] | [16] | [17] | [18] | [20]

O=C(O)Cc1ccc(CCNS(=O)(=O)c2ccc(Cl)cc2)cc1
inactive: [1] | [2] | [3] | [4] | [5] | [6] | [7] | [8] | [9] | [10] | [19] | [11] | [12] | [13] | [14] | [15] | [17] | [18] | [20]

O=S(=O)(O)CCS
inactive: [1] | [2] | [3] | [4] | [5] | [6] | [7] | [8] | [9] | [10] | [14] | [15] | [16] | [17] | [18] | [20]

Cc1ccc2c(c1)OCC(=O)CO2
inactive: [1] | [2] | [3] | [4] | [5] | [6] | [7] | [8] | [9] | [19] | [11] | [12] | [13] | [14] | [15] | [16] | [18] | [20]

COC(OC)C(C)c1ccccc1 (stereo unspecified)
inactive: [1] | [2] | [3] | [4] | [5] | [6] | [7] | [8] | [9] | [10] | [11] | [12] | [13] | [14] | [15] | [16] | [18] | [20]

CCCCCCCCSCCO
inactive: [1] | [2] | [3] | [4] | [5] | [6] | [7] | [8] | [9] | [10] | [19] | [12] | [13] | [14] | [16] | [17] | [20]

O=Cc1cccc([N+](=O)[O-])c1
inactive: [1] | [2] | [3] | [4] | [5] | [6] | [7] | [8] | [9] | [10] | [19] | [11] | [12] | [13] | [14] | [15] | [16] | [18]

COc1ccc(C(=O)NCc2ccc(OCCN(C)C)cc2)cc1OC
inactive: [1] | [2] | [3] | [4] | [5] | [6] | [7] | [8] | [10] | [19] | [11] | [12] | [13] | [14] | [15] | [16] | [18] | [20]

CCCCCCOC(=O)C(C)CC (stereo unspecified)
inactive: [1] | [2] | [3] | [4] | [5] | [6] | [7] | [8] | [9] | [10] | [19] | [11] | [12] | [13] | [14] | [15] | [16] | [17] | [18] | [20]

CC1(C)[C@H]2CC[C@](C)(C2)[C@H]1O
inactive: [1] | [2] | [3] | [4] | [5] | [6] | [7] | [8] | [9] | [10] | [19] | [12] | [13] | [14] | [15] | [16] | [17] | [18]

CCOC(=O)c1cccc(N)c1
inactive: [1] | [2] | [3] | [4] | [5] | [6] | [7] | [8] | [9] | [10] | [19] | [11] | [12] | [13] | [14] | [15] | [16] | [17] | [20]

c1ccc2ncccc2c1
inactive: [1] | [2] | [3] | [4] | [5] | [6] | [7] | [8] | [9] | [10] | [11] | [12] | [13] | [14] | [15] | [16] | [18] | [20]

COC(=O)c1ccc(C)cc1C1=NC(C)(C(C)C)C(=O)N1 (stereo unspecified)
inactive: [1] | [2] | [3] | [4] | [5] | [6] | [7] | [8] | [9] | [10] | [19] | [11] | [13] | [14] | [15] | [16]

CC(O)C(C)O (stereo unspecified)
inactive: [1] | [2] | [3] | [4] | [5] | [6] | [7] | [8] | [9] | [10] | [19] | [11] | [14] | [15] | [16] | [17] | [18] | [20]
